From PubChem BioAssay (Tox21)
Records with an inconclusive call do not appear. Unmarked numbers belong to inactive results. Calls come from the whole dose curve; as a rule, active = well fitted cell-killing curve with a large enough effect in the repeat runs; inconclusive = weak or mixed curves, or effect the other way; inactive = flat fitted curve, though single readings scatter. Positions of bridges follow the written chain, without caps; N, C: chain ends. Non-standard residues stand in square brackets, D forms with d. Residues, ends and D or L forms follow the SMILES beside them. hArg = N=C(N)NCCCC[C@H](N)C(=O)O; Mpa = O=C(O)CCS

assay: qHTS RealTime-Glo MT Cell Viability Assay in HEK293 cells - 16 hour (AID 1224872); details: RealTime-Glo luminescence; series mostly up to 76.8 µM; activity change, negative = cytotoxicity: at the top concentration; note: top concentration of the series differs between compounds; nearly all actives have a fitted effect of over 50% in size
Source text: National Center for Advancing Translational Sciences [NCATS]
NIH Chemical Genomics Center [NCGC]
U.S. Environmental Protection Agency [EPA]
National Institutes of Environmental Health Sciences [NIEHS]
National Toxicology Program [NTP]
U.S. Food and Drug Administration [FDA]
Measure of cell viability is critical in the cell-base assay. Analysis of cell viability is necessary for the characterization of cell responses to cytotoxic drugs and environmental stress. A RealTime-Glo MT Cell Viability Assay to monitor cell viability in real time of continues cell culture during 40 hours of compound treatment was used to screen Tox21 10K library compounds in Hek293 cells. The RealTime-Glo MT Cell Viability Assay is a nonlytic, homogeneous, bioluminescent method to measure cell viability in real time using a simple, plate-based method. The assay involves adding NanoLuc luciferase and a cell-permeant prosubstrate to cells in culture. Viable cells reduce the proprietary prosubstrate to generate a substrate for NanoLuc luciferase. This substrate diffuses from cells into the surrounding culture medium, where it is rapidly used by the NanoLuc Enzyme to produce a luminescent signal. The signal correlates with the number of viable cells, making the assay well suited for cytotoxicity studies.
Tox21 Assay Protocol Summary:
The mixture of Hek293 cell suspension and reagents were dispensed at 600cells/6 ul/well in 1536-well tissue culture treated black solid bottom plates using a Multidrop dispenser. After the assay plates were incubated at a 37 C/5% CO2 incubator for 5 hours, 23 nL of compounds dissolved in DMSO, positive and negative controls was transferred to the assay plate by a pintool work station. The plates were incubated at 37 C for 40 hours. The luminescence intensity were measured at 0h, 8h, 16h, 24h, 32h and 40h time points using ViewLux plate reader during compound treatment.
% is set by controls: 0 for no effect and ±100 for the full control effect.

Row | Compound | activity change, negative = cytotoxicity
1 | OCC(O)CN1CCN(c2ccccc2)CC1 (stereo not given) | -2.52% [at 35.3 µM]
2 | Cc1c(Cl)cccc1Cl | 1.85%
3 | CO[C@@]1(NC(=O)Cc2cccs2)C(=O)N2C(C(=O)O)=C(COC(N)=O)CS[C@@H]21 | 7.1% [at 35.3 µM]
4 | CCCCCCCCCOC(=O)CCCCC(=O)OCCCCCCC | -10.2%
5 | C[C@H]1[C@@H](c2ccccc2)NC(=O)N1C | -4.1%
6 | OC[C@H]1O[C@@H](O[C@@H]2[C@@H](CO)O[C@](O)(CO)[C@H]2O)[C@H](O)[C@@H](O)[C@H]1O | 12.1% [at 35.3 µM]
7 | CCCCCCCCCOC(=O)c1ccccc1C(=O)OCCCCCCCCC | 0.224%
8 | C=CCN1C[C@H](C(=O)N(CCCN(C)C)C(=O)NCC)C[C@@H]2c3cccc4[nH]cc(c34)C[C@H]21 | -6.82% [at 35.3 µM]
9 | O=Cc1ccccc1Cl | 0.202%
10 | NC(=O)[C@@H]1CSSCCC(=O)N[C@@H](CCCCN=C(N)N)C(=O)NCC(=O)N[C@@H](CC(=O)O)C(=O)N[C@@H](Cc2c[nH]c3ccccc23)C(=O)N2CCC[C@H]2C(=O)N1 ([Mpa][hArg]GDWPC-NH2; disulfide 1-7) | 4.16% [at 35.3 µM]
11 | CC(Oc1cc(Cl)ccc1Cl)C(=O)O (stereo not given) | 7.4%
12 | CC(N)CCCC(C)(C)O (stereo not given) | 2.4% [at 35.3 µM]
13 | CCCCCCCCCCCCCCCCCCOCCO | -4.86% [at 15.8 µM]
14 | OCC1(CO)COCOC1 | -3.65%
15 | CCC(C)C(=O)OCCc1ccccc1 (stereo not given) | -2.1%
16 | Cn1c(=O)c2[nH]c(Br)nc2n(C)c1=O | 12.4% [at 35.3 µM]
17 | CC1(C)O[C@H]2CC(=O)OC[C@]23[C@H]2CC[C@@]4(C)[C@H](c5ccoc5)OC(=O)[C@H]5O[C@]54[C@]2(C)C(=O)C[C@@H]13 | 4.16% [at 35.3 µM]
18 | CC(=O)O[C@H]1C[C@@H]2CC[C@@]1(C)C2(C)C | 5.31%
19 | CC(C)CO | 1.96%
20 | COc1cc(/C=C/C(N)=O)cc(OC)c1OC | -4.99% [at 35.3 µM]

Row | Compound | activity change, negative = cytotoxicity
21 | CC1=C(C(=O)O)N2C(=O)[C@@H](NC(=O)[C@H](N)C3=CCC=CC3)[C@H]2SC1 | 6.81% [at 35.3 µM]
22 | CC1CC(=O)CC(C)(C)C1 (stereo not given) | 13.5%
23 | CC(C)c1ccc(C=O)cc1 | 19.7%
24 | O=C(Cl)c1ccccc1[N+](=O)[O-] | 10.4%
25 | Cc1ccc(N)cc1S(=O)(=O)O | -0.38%
26 | CO/N=C(/C(=O)N[C@@H]1C(=O)N2C(C(=O)[O-])=C(C[n+]3ccn4ncccc43)CS[C@H]12)c1nsc(N)n1 | 2.38% [at 35.3 µM]
27 | COCCc1ccccn1 | -1.62% [at 35.3 µM]
28 | CCN(CC)CCN | -0.615% [at 35.3 µM]
29 | CC12CCC(C1)C(C)(C)C2O (stereo not given) | -23.8%
30 | O=C(O)c1cc2ccccc2nc1C(=O)O | -5.38%
31 | O=C1OCCO1 | -0.606%
32 | Cc1ncc([N+](=O)[O-])n1CC(C)O (stereo not given) | 0.282% [at 35.3 µM]
33 | CCCCCc1cccc(=O)o1 | 0.0651%
34 | O=C(O)CNC(=O)CNC(=O)CNC(=O)CSC(=O)c1ccccc1 | 9.88% [at 35.3 µM]
35 | CN(C)CCCCl | -0.13%
36 | Cc1ccc(C(C)NC(=O)[C@@H](NC(=O)OC(C)C)C(C)C)cc1 (stereo not given in full) | -7.09%
37 | O=C(CCCCC(=O)Nc1c(I)cc(I)c(C(=O)O)c1I)Nc1c(I)cc(I)c(C(=O)O)c1I | 4.96% [at 35.3 µM]
38 | CNCCS(=O)(=O)O | 4%
39 | [O-][n+]1cccc(/C(Cl)=N/OC[C@@H](O)CN2CCCCC2)c1 | 3.3% [at 35.3 µM]
40 | CCOc1ccccc1OCC1CNCCO1 (stereo not given) | -1.36% [at 35.3 µM]
